The values that follow come from PubChem BioAssay (NCATS).

Each structure is given as a SMILES string. Several values for one entry are separate records, joined by “and”; a condition that tells them apart may be missing. Equal values may be shown once. Inconclusive results are not listed. Where a structure was tested more than once in an assay, its records may differ in their call. Activity calls are given as the source filed them. Unless noted, the call rests on the fitted dose curve; in most records, active means well fitted curve in the direction sought with a large enough effect; inconclusive means small, poorly fitted or top-dose-only effect, or another doubt; inactive means no such curve, though single readings can be large; an effect the other way counts as inactive or inconclusive.

A short description of test [1]: Cellular Toxicity (caspase-3) H-4-II-E (AID 663).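 Further: cells exposed to compound for 16 hr before readout; 0% = DMSO basal and 100% = 100 µM tamoxifen.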 The following applies: Potency: caspase-3 activation. Summed up: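 Luminescence from caspase-cleaved aminoluciferin substrate, read 20 min after reagent addition, reports caspase 3/7 activation in rat H-4-II-E cells after 16 hr compound exposure. Normalized to DMSO (basal) and 100 uM tamoxifen (100%); AC50 from Hill fits.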

The target in test [2] is Estrogen receptor (Homo sapiens) (UniProt P03372). Briefly: qHTS assay for small molecule antagonists of estrogen receptor alpha signaling (AID 588513; active means well fitted curve in the direction sought with a large enough effect in the signal ratio, with a control signal flat, not every such curve was filed as active; the % refers to the signal ratio; further: on the % scale 0 is the no-effect control and ±100 the full control effect). In short, it runs like this:
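Beta-lactamase reporter, antagonist mode, HEK 293 GripTite cells; 0.5nM E2 stimulus, 18 h, 37 C; CCF4 dye 2 h RT; fluorescence. IC50 and efficacy from Hill fits, normalized to E2 and DMSO.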

For test [3] the target is unchanged. Briefly: qHTS assay for small molecule agonists of estrogen receptor alpha signaling (AID 588514; calls by dose curve;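 further: 0% = vehicle only and 100% = reference agonist; nearly all actives have a fitted effect of over 70% in size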). In short, it runs like this:
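Reporter-gene assay. […] controls beta-lactamase in HEK 293 GripTite cells; after 18 hrs with compound, CCF4 substrate is added for 2 hrs and fluorescence is read.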

Test [4] deals with Peroxisome proliferator-activated receptor delta (Homo sapiens) (UniProt Q03181). Nature of the test: qHTS assay for small molecule antagonists of peroxisome proliferator-activated receptor delta signaling (AID 588535; active means well fitted inhibition curve with a large enough effect in the signal ratio, with a control signal flat, not every such curve was filed as active; the % refers to the signal ratio). In short, it runs like this:
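GeneBLAzer PPAR-delta-UAS-bla HEK293T cells in medium with 2% charcoal/dextran FBS were preincubated 5 hrs at 37 C, then given compounds, incubated 18 hrs at 37 C, and read by CCF4 beta-lactamase fluorescence; IC50 from Hill fits.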
For orientation: In qHTS, concentration-response curves come from the screen itself.

Test [5] has as its target Peroxisome proliferator-activated receptor gamma (Homo sapiens) (UniProt P37231). Briefly: qHTS assay for small molecule agonists of peroxisome proliferator-activated receptor gamma signaling (AID 588536; active means well fitted curve in the direction sought with a large enough effect in the signal ratio, with a control signal flat, not every such curve was filed as active; the % refers to the signal ratio;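 further: 0% = DMSO basal wells and 100% = rosiglitazone at 2 µM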). In short, it runs like this: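 PPAR-gamma-UAS-bla HEK293 cells in medium with 1% charcoal/dextran-treated FBS were exposed to compounds for 16 h at 37 C. Beta-lactamase activity was read with CCF4 substrate (405 nm excitation, 460/530 nm emission).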

Test [6] has as its target Vitamin D3 receptor (Homo sapiens) (UniProt P11473). Briefly: qHTS assay for small molecule antagonists of vitamin D receptor signaling (AID 588541; calls by dose curve; further: potency means the concentration at half of the fitted maximal effect). In short, it runs like this:
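VDR-UAS-bla HEK293T cells (2000/well, 2% charcoal-stripped FBS) were treated with titrated compounds plus 1-alpha,25-dihydroxyvitamin D3 (50 nM or 3 nM final) for 16 h at 37 C. CCF4 beta-lactamase fluorescence was read; Hill fits gave IC50.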

Test [7] has the same target. Nature of the test: qHTS assay for small molecule agonists of vitamin D receptor signaling (AID 588543; calls by dose curve;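 further: 0% = DMSO basal and 100% = reference agonist control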). In short, it runs like this: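 β-lactamase reporter, VDR-UAS-bla HEK293T, agonist mode. Cells plated 5 h at 37 °C, compound titration 16 h at 37 °C, CCF4 dye 2 h RT, ratio 460/530 nm. Hill fit → EC50, efficacy vs 50 nM 1α,25-(OH)2D3.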
Test [8] in a line: qHTS assay for small molecule agonists of the antioxidant response element (ARE) signaling pathway (AID 651741; active means well fitted activation curve with a large enough effect in the signal ratio; the % refers to the signal ratio; further: potency means the concentration at half of the fitted maximal effect; on activation: % of control where 0% means no effect). In short, it runs like this: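 ARE-bla HepG2 cells (beta-lactamase reporter under ARE control) were plated at 2,000 cells/well, preincubated 5 h at 37 C/5% CO2, then treated with DMSO-dissolved compounds for 16 h at 37 C; LiveBLAzer B/G FRET substrate added, fluorescence read after 2 h at room temperature.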

The nature of test [9]: qHTS assay for small molecule activators of the p53 signaling pathway (AID 651743; active means well fitted activation curve with a large enough effect in the signal ratio, not every such curve was filed as active; the % refers to the signal ratio; further: potency means the concentration at half of the fitted maximal effect; on activation: % of control where 0% means no effect). The following applies: HCT-116 p53RE-bla, beta-lactamase FRET ratio, 16 h; activation: stronger effect = higher value. Summed up:
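p53RE-bla HCT-116 cells with a stably integrated beta-lactamase reporter under p53 response elements were plated, rested 5 hours at 37 C/5% CO2, then exposed to compounds in DMSO for 16 hours at 37 C. LiveBLAzer B/G FRET substrate was read after 2 hours at room temperature.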

Test [10] in a line: qHTS assay for small molecule activators of the nuclear factor-kappa B (NF-kB) signaling pathway (AID 651749; active means well fitted activation curve with a large enough effect in the signal ratio; the % refers to the signal ratio; further: % of control where 0% means no effect). As to conditions: NF-kB-bla ME-180 cells, beta-lactamase FRET ratio, 16 h; stronger effect = higher value. In short, it runs like this:
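ME-180 cells stably carrying a beta-lactamase reporter under an NF-kB response element were exposed to compound or DMSO vehicle for 16 hr at 37C, 5% CO2. Pathway activation was read by FRET, since reporter expression disrupts FRET.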

Test [11] addresses Tumor necrosis factor (Homo sapiens) (UniProt P01375). Nature of the test: qHTS assay to identify small molecules that stimulate Tumor Necrosis Factor-alpha (TNF-alpha) secretion (AID 651757; active means well fitted curve in the direction sought with a large enough effect in the signal ratio; the % refers to the signal ratio; further: 0% is about no effect). Summed up: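 Secreted TNF-alpha from compound-treated THP-1 cells (17 hrs, 37 C) was quantified with a homogeneous time-resolved fluorescence antibody assay.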
Test [12] is described as follows: qHTS assay for small molecule antagonists of the retinoid-related orphan receptor gamma (ROR-gamma) signaling pathway - cell viability counter screen (AID 720652; active means well fitted curve in the direction sought with a large enough effect in the repeat runs; an effect the other way counts as inactive or inconclusive;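 further: CHO reporter cells with doxycycline-induced ROR-gamma expression; compound exposure lasted 16 hr before ATP read; on the % scale 0 is the no-effect control and ±100 the full control effect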). In short, it runs like this:
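Cytotoxicity is quantified via intracellular ATP (CellTiter-Glo luminescence) in doxycycline-induced CHO ROR response element-luciferase reporter cells treated with compound for 16 hr at 37 C, 5% CO2.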

Test [13] is described as follows: qHTS assay for small molecule activators of the human pregnane X receptor (PXR) signaling pathway (AID 720659; call rule not given here; further: 0% is about no effect).
A short description of test [14]: Cell Viability - Jurkat (AID 426;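 active means dose-dependent loss of cell ATP signal giving a full or clear fitted curve, ranked by lower potency value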;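 further: potency means the concentration at half of the fitted maximal effect; cells exposed to compound for 40 hours at 37 °C before ATP read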). The following applies: qHTS. In short, it runs like this:
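Seed 5000 Jurkat E6-1 cells/well; add compound; incubate 40 hr at 37 °C; add CellTiter-Glo; wait 20 min at room temperature; read luminescence. Fit concentration-response with Hill equation for AC50.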

The nature of test [15]: Cell Viability - NIH 3T3 (AID 541).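 Further: cells exposed to compound for 40 hours; nearly all actives have a fitted effect of over 25% in size.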 Further: potency means the concentration at half of the fitted maximal effect.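 On activity change, negative = cytotoxicity: plate controls were DMSO alone for no effect and tamoxifen positive control for full effect.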 The following applies: NIH 3T3 cell viability, qHTS; activity change, negative = cytotoxicity: at 92.2 µM (top of the series). In short, it runs like this:
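AC50 values reflect concentration-dependent loss of intracellular ATP in NIH 3T3 cells after 40 hr treatment in complete culture medium, quantified by luciferase-based luminescence.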

The nature of test [16]: Cellular Toxicity (caspase-3) SHSY5Y (AID 657). In short, it runs like this:
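Luminescent caspase-3/7 readout (aminoluciferin release) in SH-SY5Y cells after 16 h compound exposure in complete medium. Activity scaled between DMSO basal and 10 uM staurosporine as 100%; concentration-response fitted to Hill equation for AC50.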

Test [17] is described as follows: Cellular Toxicity (caspase-3) Mesangial (AID 660).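 Further: combined caspase 3 and 7 activity read by Caspase-Glo luminescence; cells exposed to compound for 16 h before the caspase read.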 In short, it runs like this: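 Concentration-response qHTS: compound-induced rise in caspase 3/7 luminescence in human mesangial cells after 16 h, normalized to DMSO and 100 uM tamoxifen controls.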
The target in test [18] is Cytochrome P450 3A4 (Homo sapiens) (UniProt P08684). Nature of the test: qHTS Assay for Inhibitors and Substrates of Cytochrome P450 3A4 (AID 884). Further: on the % scale 0 is the no-effect control and ±100 the full control effect; nearly all actives have a fitted effect of over 50% in size. Summed up: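 20 nM human CYP3A4 with 25 uM Luciferin-PPXE (at KM) in 200 mM KPO4, preincubated 10 min with compound; NADPH regeneration started a 60 min RT reaction. Luciferin detected by luminescence, normalized to 57 uM ketoconazole as full inhibition.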

Test [19] addresses Nuclear receptor ROR-gamma (Homo sapiens) (UniProt P51449). Briefly: qHTS assay for small molecule antagonists of the retinoid-related orphan receptor gamma (ROR-gamma) signaling pathway (AID 651802). Further: potency means the concentration at half of the fitted maximal effect; nearly all actives have a fitted effect of over 60% in size. In short, it runs like this: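 Antagonism is scored as a fall in luminescence from a RORE-luciferase reporter in CHO cells expressing ROR under a TET-inducible promoter, measured 16hr after doxycycline induction in the presence of compound.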

A short description of test [20]: Cellular Toxicity (caspase-3) BJ (AID 658). Further: potency means the concentration at half of the fitted maximal effect.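 On caspase-3 activation: 0% = DMSO basal and 100% = 10 µM staurosporine.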 The following applies: Potency: caspase-3 activation. Summed up: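 Luminescent aminoluciferin-substrate cleavage reports caspase 3/7 activity in normal human BJ fibroblasts after 16 hr compound exposure at 37 °C. Normalized to DMSO (basal) and 10 uM staurosporine (100%); AC50 from Hill fit of concentration-response.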

Chain of Vitamin D3 receptor (Homo sapiens) (P11473 whole entry, looked up): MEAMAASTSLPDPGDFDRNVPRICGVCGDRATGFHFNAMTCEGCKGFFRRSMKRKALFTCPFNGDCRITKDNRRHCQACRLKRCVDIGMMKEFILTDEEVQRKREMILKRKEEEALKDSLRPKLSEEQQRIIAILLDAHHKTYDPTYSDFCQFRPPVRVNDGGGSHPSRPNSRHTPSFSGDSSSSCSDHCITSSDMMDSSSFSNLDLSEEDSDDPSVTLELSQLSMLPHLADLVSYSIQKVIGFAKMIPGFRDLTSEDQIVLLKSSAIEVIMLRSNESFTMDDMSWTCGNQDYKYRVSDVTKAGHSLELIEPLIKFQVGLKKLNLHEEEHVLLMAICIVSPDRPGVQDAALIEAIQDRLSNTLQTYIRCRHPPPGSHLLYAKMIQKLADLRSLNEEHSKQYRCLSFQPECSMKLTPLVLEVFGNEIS
Chain of Nuclear receptor ROR-gamma (Homo sapiens) (P51449 whole entry, looked up): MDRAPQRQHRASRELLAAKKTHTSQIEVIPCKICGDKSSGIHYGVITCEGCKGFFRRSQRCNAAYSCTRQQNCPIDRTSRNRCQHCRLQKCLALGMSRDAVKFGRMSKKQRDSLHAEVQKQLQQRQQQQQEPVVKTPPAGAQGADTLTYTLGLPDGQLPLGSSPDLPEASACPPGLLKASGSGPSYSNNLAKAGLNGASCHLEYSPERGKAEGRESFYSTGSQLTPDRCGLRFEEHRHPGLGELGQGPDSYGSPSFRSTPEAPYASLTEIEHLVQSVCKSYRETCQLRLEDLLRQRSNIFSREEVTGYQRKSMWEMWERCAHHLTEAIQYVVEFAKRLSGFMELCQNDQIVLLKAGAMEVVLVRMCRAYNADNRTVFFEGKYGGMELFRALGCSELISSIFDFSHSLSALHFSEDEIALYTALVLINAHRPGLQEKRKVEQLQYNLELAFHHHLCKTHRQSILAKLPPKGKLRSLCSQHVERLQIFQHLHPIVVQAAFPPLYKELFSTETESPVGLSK
Chain of Tumor necrosis factor (Homo sapiens) (P01375 whole entry, looked up): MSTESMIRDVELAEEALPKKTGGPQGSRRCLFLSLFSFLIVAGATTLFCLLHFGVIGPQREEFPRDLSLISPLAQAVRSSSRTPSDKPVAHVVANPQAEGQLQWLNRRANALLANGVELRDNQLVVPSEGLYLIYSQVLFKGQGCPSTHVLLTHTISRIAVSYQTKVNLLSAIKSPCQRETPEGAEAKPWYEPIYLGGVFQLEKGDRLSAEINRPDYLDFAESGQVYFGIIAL
Chain of Peroxisome proliferator-activated receptor delta (Homo sapiens) (Q03181 whole entry, looked up): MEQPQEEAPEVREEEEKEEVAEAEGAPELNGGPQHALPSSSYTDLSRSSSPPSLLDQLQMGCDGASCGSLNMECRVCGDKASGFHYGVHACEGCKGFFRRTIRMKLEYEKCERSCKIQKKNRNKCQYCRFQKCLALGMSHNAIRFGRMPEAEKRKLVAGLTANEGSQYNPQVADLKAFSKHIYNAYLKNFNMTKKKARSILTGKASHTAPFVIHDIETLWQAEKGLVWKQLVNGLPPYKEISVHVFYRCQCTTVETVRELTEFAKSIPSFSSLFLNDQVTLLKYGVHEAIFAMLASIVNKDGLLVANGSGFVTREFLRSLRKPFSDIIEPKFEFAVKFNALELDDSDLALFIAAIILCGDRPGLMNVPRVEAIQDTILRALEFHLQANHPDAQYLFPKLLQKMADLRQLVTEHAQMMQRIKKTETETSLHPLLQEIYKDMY
Chain of Estrogen receptor (Homo sapiens) (P03372 whole entry, looked up): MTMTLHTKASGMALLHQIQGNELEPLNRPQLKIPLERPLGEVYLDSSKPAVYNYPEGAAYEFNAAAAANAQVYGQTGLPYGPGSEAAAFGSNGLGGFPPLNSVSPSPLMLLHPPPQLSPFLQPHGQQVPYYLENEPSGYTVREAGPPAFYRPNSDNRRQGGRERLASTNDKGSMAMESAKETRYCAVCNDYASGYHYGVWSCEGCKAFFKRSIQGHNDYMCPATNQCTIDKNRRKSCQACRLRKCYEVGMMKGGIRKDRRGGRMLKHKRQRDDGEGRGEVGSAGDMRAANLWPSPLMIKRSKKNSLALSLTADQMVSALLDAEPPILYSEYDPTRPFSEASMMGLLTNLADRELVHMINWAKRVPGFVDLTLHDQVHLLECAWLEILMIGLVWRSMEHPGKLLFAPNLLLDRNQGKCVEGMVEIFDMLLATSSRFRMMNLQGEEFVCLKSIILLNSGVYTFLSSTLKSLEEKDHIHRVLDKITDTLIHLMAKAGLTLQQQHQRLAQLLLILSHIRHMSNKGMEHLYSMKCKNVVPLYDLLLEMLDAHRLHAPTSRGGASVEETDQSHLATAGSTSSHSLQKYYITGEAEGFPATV
Chain of Peroxisome proliferator-activated receptor gamma (Homo sapiens) (P37231 whole entry, looked up): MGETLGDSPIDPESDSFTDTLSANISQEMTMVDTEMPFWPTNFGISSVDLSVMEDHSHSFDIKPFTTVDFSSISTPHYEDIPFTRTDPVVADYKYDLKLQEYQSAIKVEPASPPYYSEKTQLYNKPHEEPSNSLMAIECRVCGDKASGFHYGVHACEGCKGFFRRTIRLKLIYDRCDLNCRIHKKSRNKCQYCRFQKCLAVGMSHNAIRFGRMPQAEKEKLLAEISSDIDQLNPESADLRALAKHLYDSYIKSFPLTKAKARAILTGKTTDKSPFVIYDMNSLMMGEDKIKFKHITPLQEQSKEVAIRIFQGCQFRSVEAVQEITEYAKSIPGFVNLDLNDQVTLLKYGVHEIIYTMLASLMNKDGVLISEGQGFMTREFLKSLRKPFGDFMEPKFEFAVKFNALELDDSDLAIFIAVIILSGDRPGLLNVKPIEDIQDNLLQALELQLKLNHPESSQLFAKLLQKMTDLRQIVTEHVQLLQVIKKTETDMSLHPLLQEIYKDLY
Chain of Cytochrome P450 3A4 (Homo sapiens) (P08684 whole entry, looked up): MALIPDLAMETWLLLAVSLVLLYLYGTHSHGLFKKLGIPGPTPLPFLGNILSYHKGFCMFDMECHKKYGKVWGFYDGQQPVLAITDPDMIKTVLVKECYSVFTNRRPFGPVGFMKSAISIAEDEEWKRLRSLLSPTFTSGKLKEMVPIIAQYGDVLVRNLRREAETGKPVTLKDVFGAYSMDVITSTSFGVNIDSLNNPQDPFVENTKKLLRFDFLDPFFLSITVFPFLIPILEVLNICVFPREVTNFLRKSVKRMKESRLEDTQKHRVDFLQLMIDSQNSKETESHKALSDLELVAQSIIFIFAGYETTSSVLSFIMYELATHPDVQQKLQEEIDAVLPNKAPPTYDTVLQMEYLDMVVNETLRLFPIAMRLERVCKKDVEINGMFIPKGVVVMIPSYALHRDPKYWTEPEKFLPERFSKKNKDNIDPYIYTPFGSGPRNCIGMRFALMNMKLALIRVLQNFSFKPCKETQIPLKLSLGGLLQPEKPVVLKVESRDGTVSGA

In the case of `O=C1OC(=O)c2ccccc21`, the Potency result in test [1], in test [3], in test [6], in test [7], in [8] and in test [11] was “inactive” in each case. Besides, the Potency result in test [12] is “inactive”. Besides, the compound was called inactive in [2], in test [4], in test [5] and in test [13]. Further, the activation in test [9] was -3.66% (inactive); in test [10] it was 0.114% (inactive).

With `Oc1c(Cl)cc(Cl)c(Cl)c1Cl`, the Potency is 57 µM (active) in test [14], 33.5 µM (active) in test [8], 44.7 µM (active) in [9] and 33.5 µM (active) in test [19]. The activity change, negative = cytotoxicity in test [15] is -2.17% (inactive). Further, the Potency entry in test [16], in [18], in test [6], in test [7], in test [11] and in [12] was “inactive” in each case. The outcome in [17], in test [4] and in [5] was inactive. For the same compound, the activation is 2.74% (inactive) in [9]; -0.537% (inactive) and 2.41% (inactive) in [10].

`C[C@@H]1CC2(OC(O)[C@]3(C)O[C@H]23)O[C@H]2C[C@@]3(C)[C@@H]4CC[C@H]5C(C)(C)C(O[C@@H]6OC[C@@H](O)[C@H](O)[C@H]6O)CC[C@@]56C[C@@]46CC[C@]3(C)[C@@H]12` (some centres not stated): the Potency was 41.2 µM (inactive) in test [14], 31.6 µM (active) in test [20] and 33.5 µM (active) in [19]. Further, the Potency result in test [16], in test [18] and in [11] was “inactive” in each case. In addition, the results for the activation in test [9] and in [10] were -3.37% (inactive) and -2.65% (inactive), respectively. For the same compound, in test [13], the call was inactive.

Regarding `C=CC(=O)OCCCCCCOC(=O)C=C`, the Potency in test [14] was 21.1 µM (active); in [15], 7.94 µM (active); in test [6] it was 31.6 µM (active) and inactive; in test [8] it was 29.8 µM (active); in [9], 70.8 µM (active). Moreover, the Potency entry in test [16], in test [20], in test [7] and in test [11] was “inactive” throughout. In addition, the call in test [17], in test [2], in [4], in test [5] and in test [13] was inactive. Moreover, the activation in test [9] was -3.66% (inactive).

With `CCN(CC)c1ccc(N)cc1`, the results for the Potency in test [14], in test [8] and in test [19] were 44 µM (active), 37.6 µM (active) and 37.6 µM (active), respectively. The activity change, negative = cytotoxicity in test [15] is -96.6% (active). In addition, the Potency result in test [20], in test [1], in test [6], in [7] and in [12] was “inactive” throughout. In addition, in test [17], the compound was called inactive. For the same compound, the figures for the activation in [9] and in [10] were 11.7% (inactive) and 0.867% (inactive), respectively.

Consider `Oc1cc2c(cc1O)[C@H]1c3ccc(O)c(O)c3OC[C@@]1(O)C2`, for which the Potency in test [14] is 35.9 µM (active); in test [8] it was 66.8 µM (active); in test [19] it was 11.9 µM (active). In test [15], the activity change, negative = cytotoxicity is -89.3% (active). The Potency entry in [16], in test [3] and in test [12] was “inactive” each time. Further, the outcome in test [17], in test [2], in test [5] and in test [13] was inactive. Also, the activation in test [10] is -1.98% (inactive).
